A1 inh = caspase 3/7 activation in MEF A1-2A-BIM cells, primary screen, A1 inhibitor project, cell-based, luminescence, HTS | caspase activation, % (no concentration beside the values) | AID 2462, 2010 | Caspase-Glo 3/7 luminescence, 3 h; percent of clofoctol response, vehicle zero | 330,000 tested, 0.066% active;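 active = over half of replicate activation scores above 10%, or exactly half above 10 with the replicate mean above 10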
ALR inh = inhibitors of human ALR sulfhydryl oxidase, primary screen, biochemical, H2O2 detection, HRP-luminol luminescence, single point | FAD-linked sulfhydryl oxidase ALR (Homo sapiens), P55789 | purified ALR, DTT oxidation | inhibition, % (test concentration not listed) | 290,000 tested, 3.8% active | AID 485317, 2010;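 active = mean replicate inhibition above about 79%, with every replicate also reaching it, limit read from the data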
AHR act = AHR activators, primary screen, cell-based, luminescence, luciferase reporter, human; activation, % at 5 µM; AHR-responsive luciferase reporter cells; AID 2796, 2010; 320,000 tested, 2.5% active; Aryl hydrocarbon receptor (Homo sapiens), P35869; in the data active = activation above about 47%
VLA-4 inh = inhibition in human VLA-4 binding assay, primary screen, VLA-4 allosteric modulator project, MLPCN library, flow cytometry, VLA-4 expressing cells; ligand binding flow cytometry; inhibition, % (about 7 µM as worked out from the volumes in the protocol); 330,000 tested, 0.2% active; AID 2557, 2010; in the data active = inhibition above about 50%
Target sequence (P13612 whole entry, looked up): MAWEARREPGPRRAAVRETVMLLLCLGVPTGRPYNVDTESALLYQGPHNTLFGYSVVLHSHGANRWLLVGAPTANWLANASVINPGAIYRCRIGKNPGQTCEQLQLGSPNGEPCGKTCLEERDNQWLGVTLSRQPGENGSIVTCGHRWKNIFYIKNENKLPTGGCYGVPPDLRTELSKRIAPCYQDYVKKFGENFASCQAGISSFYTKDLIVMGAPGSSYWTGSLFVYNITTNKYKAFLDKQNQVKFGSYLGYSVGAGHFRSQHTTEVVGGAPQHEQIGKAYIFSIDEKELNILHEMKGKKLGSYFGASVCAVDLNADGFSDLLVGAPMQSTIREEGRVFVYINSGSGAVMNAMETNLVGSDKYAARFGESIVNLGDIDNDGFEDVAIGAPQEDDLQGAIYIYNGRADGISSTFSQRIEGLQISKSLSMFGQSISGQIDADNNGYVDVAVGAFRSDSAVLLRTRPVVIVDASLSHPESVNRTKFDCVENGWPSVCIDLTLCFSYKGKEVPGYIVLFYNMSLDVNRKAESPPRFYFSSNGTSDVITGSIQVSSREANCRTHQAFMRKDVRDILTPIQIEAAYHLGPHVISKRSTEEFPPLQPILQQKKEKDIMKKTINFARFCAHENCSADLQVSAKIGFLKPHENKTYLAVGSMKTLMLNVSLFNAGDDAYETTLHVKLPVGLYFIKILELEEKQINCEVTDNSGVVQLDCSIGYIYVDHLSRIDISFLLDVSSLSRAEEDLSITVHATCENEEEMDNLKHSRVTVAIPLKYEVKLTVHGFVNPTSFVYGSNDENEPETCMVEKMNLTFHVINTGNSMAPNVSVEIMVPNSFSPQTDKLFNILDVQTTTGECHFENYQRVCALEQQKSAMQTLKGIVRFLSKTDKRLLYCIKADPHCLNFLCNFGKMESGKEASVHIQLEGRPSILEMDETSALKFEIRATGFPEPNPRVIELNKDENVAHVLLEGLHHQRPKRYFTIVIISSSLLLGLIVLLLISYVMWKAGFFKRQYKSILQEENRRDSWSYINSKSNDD
Efflux pump mplx = inhibitors of Candida efflux pumps in yeast, primary screen, S. cerevisiae, Nile Red, multiplex | S. cerevisiae Candida pump triplex | inhibition, % at 10 µM | 330,000 tested, 0.44% active | AID 485275, 2010;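 active = plate passing quality check with inhibition over a set limit, or well fluorescence over plate mean plus 4 SD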;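 also: Nile Red retained in pooled yeast measured as flow cytometry median fluorescence; higher means more Nile Red kept so more efflux inhibition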
SUMO Mot1 rescue = yeast Mot1-301 growth rescue at high temperature, primary screen, SUMOylation pathway inhibitor project, S. cerevisiae, ATP luminescence, 38.5C | S. cerevisiae Mot1-301 growth rescue; percent above DMSO median, 100 means doubled | growth rescue, % at 18.8 µM | 320,000 tested, 1% active;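 active = every valid replicate shows activation above 250% relative to neutral control wells; inactive = the rest, any valid replicate at or below 250%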
A number is an active result. Only some compounds are listed: those with a hit (about 7.2% of all), similar ones and a draw of the others.

How did COc1ccc(-c2nc(CSCC(=O)N3CCC4(CC3)OCCO4)c(C)o2)cc1OC do in these assays?
A1 inh: inactive; ALR inh: 100; AHR act: inactive; VLA-4 inh: inactive; Efflux pump mplx: inactive; SUMO Mot1 rescue: inactive

What do the screens show for `CCN(CC)C(=O)c1ccc2c(c1)C1C(Cl)C(Sc3ccccc3[N+](=O)[O-])CC1C(C(=O)O)N2` (stereo not drawn)?
A1 inh: inactive; ALR inh: 97; AHR act: inactive; VLA-4 inh: inactive; Efflux pump mplx: inactive; SUMO Mot1 rescue: inactive

What do the screens show for `CN=C(SCc1cc2c(cc1Cl)OCO2)c1c(O)n(C)c(=O)n(C)c1=O`?
A1 inh: inactive; ALR inh: 101; AHR act: inactive; VLA-4 inh: inactive; Efflux pump mplx: inactive; SUMO Mot1 rescue: inactive

How did COc1ccc(-c2nc3ccc(C(=O)N4CCC5(CC4)OCCO5)cc3nc2-c2ccc(OC)cc2)cc1 do in these assays?
A1 inh: inactive; ALR inh: inactive; AHR act: inactive; VLA-4 inh: inactive; Efflux pump mplx: inactive; SUMO Mot1 rescue: inactive

Results for Cn1c(O)c(C(=Nc2ccccc2)SCc2ccc(Cl)cc2)c(=O)n(C)c1=O ?
A1 inh: inactive; ALR inh: 98; AHR act: inactive; VLA-4 inh: inactive; Efflux pump mplx: inactive; SUMO Mot1 rescue: inactive

Results for O=C(c1ccc(Cl)cc1)C1CCCN(Cc2ccc3ncccc3c2)C1 (stereo not drawn) ?
A1 inh: inactive; AHR act: inactive; VLA-4 inh: inactive; Efflux pump mplx: inactive; SUMO Mot1 rescue: 258

What do the screens show for `CC(C)Nc1ccc(Nc2ccccc2)cc1`?
A1 inh: inactive; ALR inh: 99; AHR act: inactive; VLA-4 inh: inactive; Efflux pump mplx: inactive; SUMO Mot1 rescue: inactive

What do the screens show for `COC(=O)C1=C(c2ccc(OCc3ccccc3)cc2)C[C@@H]2CC[C@H]1N2C(=O)NCc1ccc(N(C)C)cc1`?
A1 inh: inactive; ALR inh: inactive; AHR act: inactive; VLA-4 inh: inactive; Efflux pump mplx: inactive; SUMO Mot1 rescue: inactive

What do the screens show for `COc1cc(OC)c2c(c1)OCC1CON(C)C21` (stereo not drawn)?
A1 inh: inactive; ALR inh: inactive; AHR act: inactive; VLA-4 inh: inactive; Efflux pump mplx: inactive; SUMO Mot1 rescue: inactive

What do the screens show for `CC1CN=C(Nc2ccc(N(C)C)cc2)S1` (stereo not drawn)?
A1 inh: inactive; ALR inh: 89; AHR act: inactive; VLA-4 inh: inactive; Efflux pump mplx: inactive; SUMO Mot1 rescue: inactive

What do the screens show for `CN(C)c1ccc(P(=S)(N(C)C)N(C)C)cc1`?
A1 inh: inactive; ALR inh: 99; AHR act: inactive; VLA-4 inh: inactive; Efflux pump mplx: inactive; SUMO Mot1 rescue: inactive

Results for Cc1oc(-c2cccs2)nc1CSCC(=O)N1CCC2(CC1)OCCO2 ?
A1 inh: inactive; ALR inh: 99; AHR act: inactive; VLA-4 inh: inactive; Efflux pump mplx: inactive; SUMO Mot1 rescue: inactive

What do the screens show for `CCCCCCN=Cc1c(O)n(C)c(=O)n(C)c1=O`?
A1 inh: inactive; ALR inh: inactive; AHR act: inactive; VLA-4 inh: inactive; Efflux pump mplx: inactive; SUMO Mot1 rescue: inactive

How did Cn1c(O)c(/C=C/C=Nc2ccccc2)c(=O)n(C)c1=S do in these assays?
A1 inh: inactive; ALR inh: inactive; AHR act: inactive; VLA-4 inh: inactive; Efflux pump mplx: inactive; SUMO Mot1 rescue: inactive

How did COc1ccc2c3c1OC1[C@H](O)CCC4[C@@H](C2)N(C)CC[C@]314 (stereo partly drawn) do in these assays?
AHR act: inactive; VLA-4 inh: inactive; Efflux pump mplx: inactive

How did C=C[C@H]1CN2CC[C@H]1C[C@H]2[C@H](O)c1ccnc2ccccc12 do in these assays?
A1 inh: inactive; ALR inh: inactive; AHR act: inactive; VLA-4 inh: inactive; Efflux pump mplx: inactive; SUMO Mot1 rescue: inactive

What do the screens show for `C#CC1(OC(=O)c2ccccc2)CC(C)N(C)CC1C` (stereo not drawn)?
A1 inh: inactive; ALR inh: inactive; VLA-4 inh: inactive; Efflux pump mplx: inactive; SUMO Mot1 rescue: inactive

Source: PubChem
